Bioassay records: PubChem BioAssay, Broad Institute
Beta cell apopt: beta cell apoptosis inhibition | INS-1E cytokine-induced death, ATP luminescence, 48 h; percent of positive-control rescue, neutral wells zero | protection from apoptosis, % (no concentration beside the values) | 0.8% of 300,000 active;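 active = Every replicate reaches about 75%, or at least half do and their mean reaches it too, limit read from the data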;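 note: higher means more ATP so stronger rescue from cytokine killing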
CSC inhib: blocks cancer stem cells; cancer stem cell-like cells viability, luminescence; AID 2717; 1.1% of 300,000 active; inhibition, % at 7.5 µM; in the data active = inhibition above about 75%; tested in HMLE shEcad cells
PfHsp90 set2: reduces growth (ATP signal) of yeast expressing P. falciparum Hsp90. S. cerevisiae expressing PfHsp90, BacTiter-Glo ATP, 48 h; yeast lacking PDR1 and PDR3 efflux regulators. inhibition, % at 9.4 µM. 0.32% of 310,000 active. AID 504621;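 active = every replicate shows inhibition above about 80%, whatever the replicate mean, limit read from the data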
Calb FLC: affects C. albicans growth with fluconazole; growth inhibition, % (concentration not given with the values); 0.57% of 300,000 active; C. albicans CaCi-2 (fluconazole-resistant clinical isolate) + fluconazole, Alamar Blue growth, 48 h;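 active = growth inhibition above about 58% in most replicates, limit read from the data, passing the limit was not always enough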;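 note: all wells also contain fluconazole at 8 µg/ml as a sub-toxic cotreatment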
Shn3 3UTR inh: Schnurri-3 reporter inhibition in Clone20 osteoblasts | inhibition, % at 12.5 µM | 0.52% of 360,000 active | Clone20 osteoblast Shn3 3'UTR firefly luciferase, 24 h;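 active = mean inhibition of at least 75% with every replicate also reaching 75%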
Of the large screens only hits and unclear results are named; the others gave an inactive call; ! = a repeat was not active. Only some compounds are listed: those with a hit (about 2.2% of all), similar ones and a draw of the others.

O=C(NCc1cccnc1)/C(=C/c1ccc(-c2ccc(Cl)cc2)o1)S(=O)(=O)c1ccccc1	Beta cell apopt 104, CSC inhib 110, Shn3 3UTR inh 92
O=C(/C=C/c1ccccc1)NC(=S)Nc1ccc(N2CCOCC2)c(Cl)c1	Calb FLC 111 (no result: CSC inhib)
N#CC(=C(O)COC(=O)c1ccc2c(c1)OCCO2)c1nc2ccccc2[nH]1	none (no result: Beta cell apopt, CSC inhib, Calb FLC)
CC1C(=O)N(Cc2cn(CCC3OCCCO3)nn2)CCS(=O)(=O)N1Cc1ccc(-c2ccc(Cl)c(Cl)c2)cc1 (stereo not given)	Shn3 3UTR inh 92.0 (no result: Beta cell apopt, CSC inhib, PfHsp90 set2, Calb FLC)
CCOc1ccc(/C=C/[N+](=O)[O-])c2ccccc12	Shn3 3UTR inh 95
O=C(/C=C/c1ccnc2ccccc12)c1cccs1	CSC inhib 86, PfHsp90 set2 85
COc1ccc(-n2c(-c3ccccc3)c[n+]3c2CCC3)cc1	none
CCCSc1nc2cc(C)c(C)cc2n1CC(C)O (stereo not given)	none
O=[N+]([O-])c1ccc2c(c1)Cc1cc(F)ccc1-2	none (no result: Beta cell apopt, CSC inhib, PfHsp90 set2, Calb FLC)
CCCC(=O)NC(c1ccc(C)cc1)c1ccc2cccnc2c1O (stereo not given)	Beta cell apopt 112, CSC inhib 110, PfHsp90 set2 113, Calb FLC 86
COc1ccccc1NC1=C(N2CCCCC2)C(=O)c2ccccc2C1=O	Beta cell apopt 102, CSC inhib 144, Calb FLC 93
CC[n+]1c(/C=C2\Sc3ccccc3N2C)ccc2cccc(C)c21	Calb FLC 102, Shn3 3UTR inh 89 (no result: Beta cell apopt, CSC inhib)
COc1ccc(OCc2cccc(C(=O)Nc3ccc(CN4CCCCC4)cc3)c2)cc1	none
CC(OC(=O)COc1ccc(C#N)cc1)C(=O)Nc1ccc(Cl)cn1 (stereo not given)	none (no result: PfHsp90 set2)
O=C(c1ccc(C(=O)N2CCCc3ccccc32)s1)N1CCCc2ccccc21	Calb FLC 114.3 (no result: PfHsp90 set2)
CCOC(CNC(=O)CN1C(=O)COc2ccc(S(=O)(=O)N3CCCC3)cc21)OCC	none (no result: Beta cell apopt, CSC inhib)
O=C(N=Nc1c(O)n(Cc2ccccc2)c2ccccc12)c1cc2ccccc2cc1O	Beta cell apopt 83.8
CCn1c(NC(=O)c2cccs2)nc2ccccc21	Calb FLC 78.1
Cc1nc(OCc2ccccc2)c2ccccc2n1	none
OCCNCc1ccc(OCc2ccc(Cl)cc2Cl)cc1	none
CCOC(=O)c1nn(-c2ccccc2)c(-c2ccccc2)c1C(=O)c1ccccc1	none
CSc1ccc(S(=O)(=O)Nc2ccc3c(c2)OCCO3)cc1	none
CC1=NN(c2ccc(C)cc2)C(=O)/C1=C\C=C\c1ccccc1	CSC inhib 78
CCOC(=O)c1cn(CC(=O)Nc2cccc(Cl)c2C)nn1	Shn3 3UTR inh 95.4 (no result: PfHsp90 set2)
COc1ccc(CNC(=S)Nc2ccc3nc(N4CCN(C)CC4)cc(C)c3c2)cc1	none
COc1ccc(NC(=O)COC(=O)CCc2ccc(S(=O)(=O)N3CCOCC3)cc2)c(OC)c1	none (no result: Calb FLC)
O=C(/C(=C/O)N=Nc1ccc(Cl)cc1)c1ccncc1	CSC inhib 77.1
COc1cc(/C=c2\sc3n(c2=O)C(c2ccccc2)C(c2ccccc2)=NN=3)ccc1O (stereo not given)	CSC inhib 103.3 (no result: Calb FLC)
Cn1c2ccccc2c2c(C(=O)N3CCN(c4ccccc4)CC3)cn(C3CCCC3)c(=O)c21	none
O=C(NCc1cccnc1)c1ccccc1CCc1ccccc1	none
Oc1ccc(C23CCCC2C2(CCCC2)c2ccc(O)cc2O3)c(O)c1 (stereo not given)	none (no result: CSC inhib, Calb FLC)
COC(=O)[C@H](CC(C)C)NS(=O)(=O)N(Cc1ccccc1)[C@@H](CC(C)C)C(=O)OC	none (no result: Calb FLC)
O=C1NC(c2ccccc2)=C(c2ccccc2)C1=O	none (no result: Calb FLC)
O=C1c2ccccc2NC(c2cn[nH]c2-c2ccccc2)N1O (stereo not given)	none
COc1cc(/C=N/NC(=O)c2ccc(COc3cc(C)ccc3C(C)C)cc2)cc(OC)c1O	none
O=C(Nc1cc(Sc2ccccn2)cc([N+](=O)[O-])c1)c1ccc(Cl)cc1	Beta cell apopt 75
CCOC(=O)c1c(NC(=O)COC(=O)CCOc2cc(C)ccc2C)sc(C(=O)N(C)C)c1C	none (no result: Beta cell apopt, CSC inhib, Calb FLC)
CC(=O)c1cccc(NC(=O)N2C3CCC2CC(NC(=O)C2CC2)C3)c1 (stereo not given)	none
CCOC(=O)c1ccc(N=c2sc(C(=O)OC)cc(=O)n2CCCN2CCOCC2)cc1	CSC inhib 101.1!
CCNC(=S)N1N=C2c3ccccc3CCC2C1c1ccc(F)cc1 (stereo not given)	CSC inhib 82 (no result: PfHsp90 set2)
CC(C)c1cc(-c2cc(-c3ccc(Cl)cc3)on2)nc(NC2CCCC2)n1	none
Cc1nn(-c2ccccc2)c(C)c1C(=O)OCC(O)=C(C#N)c1nc2ccccc2[nH]1	none (no result: Beta cell apopt, CSC inhib, Calb FLC)
CCCC(=O)NC(c1cccs1)c1cc(Cl)c2cccnc2c1O (stereo not given)	Beta cell apopt 93.2, PfHsp90 set2 120.5, Calb FLC 86.1
N#CCC(=O)N/N=C/c1ccc(OCC(=O)Nc2ccc(F)cc2)cc1	none
